Rows were chosen to be rich in hits. Some 17% of all compounds tested hit in one or more screens of this group.
HepG2 viability = qHTS for Inhibitors of TGF-b: Cytotox Counterscreen. 410,000 compounds, 0.76% hits. HepG2 CAGA-GFP viability, ATP luminescence, 18 h. AID 588856, 2011. Potency, µM (top dose mostly 46.1 µM), usual class: cytotoxic
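HepG2 CAGA-GFP cells (1000/well, DMEM with 1% FBS) received compound, then TGF-beta at 500 pg/mL final, and were incubated 18 hours at 37 degrees C. Viability was read by CellTiter-Glo luminescence. Media-only wells were set as complete cell-killing and DMSO as no toxicity.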
S2 tox = Viability Counterscreen for Primary qHTS for Inhibitors of ATXN expression; AID 651635, 2014; 400,000 compounds, 0.49% hits; Potency, µM (doses to about 56.7 µM), most hits filed as cytotoxic; S2 cells (HEK-293 line with an ATXN2-luciferase reporter) viability, CellTiter-Fluor protease fluorescence, 24 h; further: nearly all actives have a fitted effect of over 40% in size
DT40 TDP1 no CPT = qHTS for Inhibitors of human tyrosyl-DNA phosphodiesterase 1 (TDP1): qHTS in cells in absence of CPT; DT40 Tdp1-/- hTDP1 cells, no CPT, ATP luminescence, 48 h; Potency, µM (titrated, usually from 46.2 µM), actives largely listed as inhibitors; 420,000 compounds, 15% hits; further: nearly all actives have a fitted effect of over 55% in size
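Compound effects on proliferation are scored in DT40 Tdp1-/-;hTDP1 cells in the absence of CPT. ATP levels (CellTiter-Glo luminescence) are recorded after a ≥48 hr, 37 °C incubation.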
TDP1 cell CPT = qHTS for Inhibitors of human tyrosyl-DNA phosphodiesterase 1 (TDP1): qHTS in cells in presence of CPT; chicken DT40 Tdp1-/-;hTDP1 cells + 20 nM CPT, ATP luminescence, 48 h; AID 686979, 2013; 420,000 compounds, 12% hits; Potency, µM (doses to about 46.2 µM), hits mostly inhibitors; further: nearly all actives have a fitted effect of over 55% in size
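Cell growth measured by CellTiter-Glo luminescence after a minimum 48 h, 37 C compound exposure with 20 nM CPT in Tdp1-knockout DT40 cells stably expressing hTDP1, seeded 400/well; qHTS titration format.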
ATXN2 expr inh = Primary qHTS for Inhibitors of ATXN expression; HEK-293 ATXN2-luciferase reporter, luminescence, 24 h; Potency, µM (titrated, usually from 57 µM), usual class: inhibitors; 360,000 compounds, 0.72% hits; further: nearly all actives have a fitted effect of over 55% in size
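ATXN2-luciferase reporter cells (luciferase flanked by upstream and downstream ATXN2 gene portions) were treated 24 h at 37 °C with compounds at up to 57 uM. SteadyGlo luminescence gave expression; GF-AFC fluorescence gave viability.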
TGFb SMAD3 inh = qHTS for Inhibitors of TGF-b; Potency, µM (top dose mostly 46.1 µM), most hits filed as inhibitors; AID 588855, 2011; HepG2 CAGA-GFP TGF-b/SMAD3 reporter, GFP fluorescence, 18 h; TGF-beta stimulated, 500 pg/mL final; 410,000 compounds, 1.2% hits; further: nearly all actives have a fitted effect of over 65% in size
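GFP signal (ex488/em500-530) from TGF-beta-stimulated HEPG2 CAGA-GFP cells, 500 pg/mL final, 18 h at 37 degrees C in DMEM plus 1% FBS, normalized to unstimulated and DMSO-stimulated controls.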
A number is an active result; . = inactive; ? = inconclusive; / = not tested or not shown; [ ] = another dose, or the depositor's remark. The call rests on the fitted dose curve; in most records, active means well fitted curve in the direction sought with a large enough effect; inconclusive means small, poorly fitted or top-dose-only effect, or another doubt; inactive means no such curve, though single readings can be large; an effect the other way counts as inactive or inconclusive.

SMILES	HepG2 viability	S2 tox	DT40 TDP1 no CPT	TDP1 cell CPT	ATXN2 expr inh	TGFb SMAD3 inh
O=C1c2ccc([N+](=O)[O-])cc2C(=O)N1Cc1cccnc1	.	.	.	.	.	.
CC(NS(=O)(=O)c1ccc(OCC(=O)NCc2ccccn2)cc1)c1ccccc1 (stereo not drawn)	.	.	.	?	.	.
CCCCCCCCN(CCCCCCCC)c1ccc(/C=C/c2ccnc3ccccc23)cc1	.	/	.	.	/	.
COc1ccc(-c2n[nH]c3c2cnc2ccc(F)cc23)cc1	.	.	.	.	.	.
O=c1c(Cl)c(N2CCC3(CC2)OCCO3)cnn1C12CC3CC(CC(C3)C1)C2	.	.	13µM	?	/	.
O=C(Nc1ccccc1)Nc1cc(OCC(F)(F)F)cc(OCC(F)(F)F)c1	11µM	.	2.9µM	4.1µM	.[11.3 µM]	?
COc1ccc(N(CC(=O)NCc2ccccc2OC)S(=O)(=O)c2ccc(C)cc2)cc1Cl	.	.	?	?	.	?
O=C(/C(=N\Nc1ccc(Br)cc1)Sc1nnnn1-c1ccccc1)c1ccccc1	.	.	.	.	.	.
O=C(CN1C(=O)NC2(CCCC2)C1=O)NC(c1ccccc1)c1ccccc1	.	.	16.4µM	?	.	.
CCN1C(=O)/C(=C2/Sc3ccccc3N2CC)S/C1=N\c1ncn[nH]1	.	/	23µM	?	?	.
Cc1ccc(NC(=O)CSc2nc3c([nH]c4ccccc43)c(=O)n2C)cc1	.	?	8.2µM	13µM	?	.
Cc1ccc(NC(=O)CN2C(=O)C3CC=CCC3C2=O)cc1S(=O)(=O)N1CCOCC1 (stereo not drawn)	.	.	.	.	.	.
COc1ccc(N2CCN(C(=O)COC(=O)CSc3ccccc3)CC2)cc1	.	.	.	.	.	.
COc1ccc(OC)c(C(=O)Nc2c(O)ccc3ccccc23)c1	.	.	16µM	21µM	.	.
O=C(N/N=C/c1ccco1)c1cc(-c2cccc(Br)c2)nc2ccccc12	.	?	5.8µM	?	.	.
CCn1c(CNC(=O)c2ccc(OC)cc2)nnc1SCC(=O)Nc1cccc(C)c1C	.	?	.	.	.	?
CCOc1cc(C)c(S(=O)(=O)Nc2ccc3cn[nH]c3c2)cc1C	.	.	10µM	18.4µM	.	?
COc1c(C)cc(C(=O)C2CCCN(C(=O)Cn3nc(C)nc3C)C2)cc1C (stereo not drawn)	.	.	.	.	.	.
COc1ccc(NC(=O)CSc2nnc(-c3ccccc3Cl)n2Cc2ccco2)c(OC)c1	.	.	.	.	.	.
COc1cc(C(=O)Nc2ccc(C#N)cc2)c([N+](=O)[O-])cc1OC	.	.	?	.	.[11.3 µM]	.
CCc1nc(SCc2ccc(OCC(C)C)cc2)n[nH]1	.	.	?	4.6µM	.	.
COc1ccc(CNC(=O)CSc2ccc(Br)cc2)cc1OC	.	.	.	.	.	.
O=C(CSC1=NCCN1)Nc1cccc([N+](=O)[O-])c1	.	.	20.6µM	14.6µM	.	.
CCCCCCCNC(=O)C1(CC2CC(c3cccc(Br)c3)=NO2)CCN(C(=O)C2CCCC2)CC1 (stereo not drawn)	.	?	?	20.6µM	.	?
CC(C)CN(CCCNC(=O)c1cc(=O)[nH]c2ccc(S(=O)(=O)N3CCCCCC3)cc12)CC(C)C	.	.	?	?	.	.
CCOC(=O)[C@]12CCC=C1N(Cc1cccc3ccccc13)C(=O)[C@H](CC(=O)NCC13CC4CC(CC(C4)C1)C3)C2	/	?	?	21µM	.	/
O=C(NCCc1ccccc1)C1CCC(Cn2c(=O)c3ccccc3n(Cc3cccc(Cl)c3)c2=O)CC1 (stereo not drawn)	.	.	15µM	?	.	.
CCCCNC(=O)/C(C#N)=C/c1ccc(F)cc1F	.	.	?	?	/	.
Cc1cccc(CN2CCCC(C(=O)N3CCc4ccccc4C3)C2)c1 (stereo not drawn)	.	/	.	?	/	.
O=C(Nc1ccccc1)OC1CCCCc2cccnc21 (stereo not drawn)	.	.	?	.	.	.
